In ChEMBL document CHEMBL4513146, “CO-ADD screening of Karazin Kharkiv National University (Ukraine) compounds”:
Potency and affinity values are given separately.

How the values were obtained:
Staphylococcus aureus = settings: Concentration 32 ug.mL-1;; ASSAY_TEST Inhibition of Bacterial Growth; detection method Absorption (OD600); MEDIA CAMHB; plate type 384well; NBS; CORNING #3640; time 18 hr
Escherichia coli = settings: Concentration 32 ug.mL-1;; ASSAY_TEST Inhibition of Bacterial Growth; detection method Absorption (OD600); MEDIA CAMHB; plate type 384well; NBS; CORNING #3640; time 18 hr

| Structure (SMILES) | Inhibition (Staphylococcus aureus) | Inhibition (Escherichia coli) |
| --- | --- | --- |
| O=C(Cn1nc2c(Sc3ccccc3)nccn2c1=O)Nc1ccc(Br)cc1F | 5.84% | -2.08% |
| O=C(CSc1nnc2c(=O)n(-c3cccc(F)c3)ccn12)N1CCN(c2ccc(F)cc2)CC1 | 3.76% | 1.02% |
| CCc1nnc2ccc(S(=O)(=O)N(Cc3ccc(OC)cc3)c3cccc(F)c3)cn12 | -1.45% | -12.26% |
| CCCCc1ccc(NC(=O)Cn2nc3c(SC4CCCCC4)nccn3c2=O)cc1 | -1.79% | -6.08% |
| Cc1ccc(NC(=O)Cn2nc3c(N4CCOCC4)nc4ccccc4n3c2=O)cc1C | 6.57% | -0.21% |
